TLR9-MyD88 block = inhibitors of human TLR9-MyD88 binding. AID 504734. CHO BLA complementation TLR9-MyD88, CCF4 FRET ratio. 340,000 compounds, 0.21% hits. inhibition, % at 4.98 µM;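 active = inhibition above the mean over all tested compounds plus 3 SD, cut at about 21% in these data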;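 note: 0% = DMSO only wells and 100% = clavulanate BLA inhibitor control wells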
NOD2 RIPK2 PPI = NOD2-RIPK2 protein interaction inhibition. CHO BLA complementation NOD2-RIPK2, CCF4 ratio. O43353. 360,000 compounds, 0.38% hits. inhibition, % at 4.98 µM; in the data active = inhibition above about 21%;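 note: 0% = vehicle only and 100% = reference blocker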
Target sequence (O43353 whole entry, looked up): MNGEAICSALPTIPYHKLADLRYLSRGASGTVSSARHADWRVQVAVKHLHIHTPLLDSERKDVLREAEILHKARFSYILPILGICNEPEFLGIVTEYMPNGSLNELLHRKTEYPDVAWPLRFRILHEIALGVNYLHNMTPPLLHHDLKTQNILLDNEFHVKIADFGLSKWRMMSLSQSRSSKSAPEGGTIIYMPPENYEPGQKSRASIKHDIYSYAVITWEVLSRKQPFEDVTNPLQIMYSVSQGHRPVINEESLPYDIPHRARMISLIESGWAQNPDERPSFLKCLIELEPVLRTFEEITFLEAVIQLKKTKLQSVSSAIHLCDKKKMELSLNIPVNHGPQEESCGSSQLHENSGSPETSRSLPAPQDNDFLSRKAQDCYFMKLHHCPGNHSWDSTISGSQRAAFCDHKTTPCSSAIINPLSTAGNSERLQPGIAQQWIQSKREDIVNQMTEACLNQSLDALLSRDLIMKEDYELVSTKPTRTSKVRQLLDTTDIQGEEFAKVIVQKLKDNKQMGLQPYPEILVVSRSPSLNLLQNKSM
TMEM16A inh = mouse TMEM16A channel inhibition, primary screen; AID 588511; 310,000 compounds, 1.2% hits; Q8BHY3; HEK293 TMEM16A/YFP iodide influx fluorescence, ionomycin; normalized B-score (activity score, 25-100; higher = stronger inhibition) at 10 µM;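 active = ratio plate-corrected score three or more library SD toward inhibition, starting fluorescence score within five deviations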;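 note: score derived from kinetic fluorescence span divided by baseline fluorescence per well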
TMEM16A act = activators or potentiators of mouse TMEM16A chloride channel; Q8BHY3; HEK293 TMEM16A/YFP-H148Q/I152L, iodide quench fluorescence; stronger effect = lower value; B-score at 10 µM; 340,000 compounds, 0.3% hits;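 active = fluorescence-ratio B-score plate-corrected deviation score at least 3 library SD below zero, with starting fluorescence score within 5 deviations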;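 note: channel opened by trigger with iodide after compound preincubation; score built on the fluorescence ratio of max minus min over baseline; more negative score means more quench and so TMEM16A activation or potentiation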
GRK2 inh = inhibitors of human GRK2 displacing RNA aptamer. P25098. bead flow cytometry, FAM-aptamer displacement from GRK2. inhibition of aptamer binding, % at 10 µM. 330,000 compounds, 0.59% hits. AID 488847;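 active = inhibition of aptamer binding above 40%, roughly 3 SD of noise, on plates passing a quality check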;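 note: median bead fluorescence of bound FAM aptamer so fluorescent compounds give negative values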
TLR4 MyD88 comp = TLR4-MyD88 interaction inhibition in cells | O00206+Q99836 | HeLa CL3-4 TLR4/MyD88 BLA complementation, FRET ratio | inhibition, % at 8.4 µM | 200,000 compounds, 0.18% hits; in the data active = inhibition above about 25%;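 note: 0% = vehicle and 100% = reference inhibitor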
GRK2 CP1 = human GRK2 inhibition confirmation, cherry pick 1. shares compounds with GRK2 inh. bead-bound GRK2, FAM-aptamer displacement, flow cytometry. aptamer displacement, % at 10 µM. 2,000 compounds, 4% hits;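 active = aptamer displacement above 40%, near three times the noise of non-fluorescent compounds, on plates passing quality checks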;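 note: negative values mostly reflect intrinsic compound fluorescence rather than true enhancement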
FAM quench CP1 = counter-screen for GRK2 aptamer inhibitors: fluorescent aptamer quenchers; Carboxyfluorescein RNA aptamer on beads, flow cytometry quenching; stronger effect = lower value; 2,000 tested, under 10 active; shares compounds with GRK2 inh; fluorescence response (% of DMSO), % at 10 µM;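 active = compounds that quench the bead-bound fluorescent RNA probe, cutting fluorescence to under half of the solvent control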;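 note: counterscreen run without GRK2 so only probe quenching by compound is measured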
GRK2 CP2 = confirmation of human GRK2 inhibitors binding RNA aptamer site | inhibition of aptamer binding, % at 10 µM | shares compounds with GRK2 inh | 360 tested, under 10 active | bead-bound GRK2, FAM-aptamer displacement, flow cytometry;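 active = inhibition of aptamer binding above 40%, about triple the noise seen with nonglowing compounds, on plates passing quality control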;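 note: negative values mostly come from compounds that fluoresce themselves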
FAM quench SP = quenches fluorescent RNA aptamer, GRK2 hit artifact. fluorescence response vs DMSO, % at 10 µM. 360 tested, under 10 active. shares compounds with GRK2 inh. AID 588494. carboxyfluorescein RNA aptamer beads, flow cytometry quenching; stronger effect = lower value;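 active = response vs DMSO under 50%, meaning signal dropped by over half, treated as fluorescence quencher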;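 note: labelled aptamer on streptavidin beads without GRK2 as a quench counter-screen; 100% = bead fluorescence of DMSO wells and lower means quenching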
The depositor's hits bear a star. Shown are actives, neighbours in structure and some others; about 2.2% of the full set was active somewhere.

Screening NC(=O)[C@@H]1CCCN1Cc1nc(Cc2ccccc2Cl)no1 returned TLR9-MyD88 block 5, NOD2 RIPK2 PPI -5, TMEM16A inh inactive, TMEM16A act inactive, GRK2 inh 2 and TLR4 MyD88 comp -4.
Screening CCOCCCN(C(=O)CNC(=O)c1ccco1)C(C(=O)NC1CCCC1)c1ccccc1C (centres undefined) returned TLR9-MyD88 block -3, NOD2 RIPK2 PPI -12, TMEM16A inh inactive, TMEM16A act inactive, GRK2 inh 56*, TLR4 MyD88 comp 3, GRK2 CP1 1 and FAM quench CP1 104.
`CN1CCS/C1=C\C=C1/SC(=S)N(CC(=O)O)C1=O` gave TLR9-MyD88 block -5, NOD2 RIPK2 PPI -2, TMEM16A act inactive and TLR4 MyD88 comp 9.
`Cc1ccc(-c2onc3ccc(C=O)cc23)cc1` gave TLR9-MyD88 block 7, NOD2 RIPK2 PPI 5, TMEM16A inh inactive, TMEM16A act inactive, GRK2 inh 45*, TLR4 MyD88 comp -2, GRK2 CP1 0 and FAM quench CP1 99.
Screening COc1ccc(NC(=O)CSc2nc3c([nH]c4ccccc43)c(=O)n2C)c(OC)c1 returned TLR9-MyD88 block 9, NOD2 RIPK2 PPI -6, TMEM16A inh inactive, TMEM16A act inactive, GRK2 inh 97*, GRK2 CP2 0 and FAM quench SP 96.
Screening CCN(CC)C(=O)COc1ccc2oc(-c3ccco3)cc(=O)c2c1 returned TLR9-MyD88 block -10, NOD2 RIPK2 PPI -9, TMEM16A inh inactive, TMEM16A act inactive, GRK2 inh 62*, TLR4 MyD88 comp -11, GRK2 CP1 15 and FAM quench CP1 96.
For COC(=O)c1sccc1NC(=O)c1ccc(C(C)C)cc1 the results were TLR9-MyD88 block -8, NOD2 RIPK2 PPI -5, TMEM16A inh inactive, TMEM16A act inactive and GRK2 inh 7.
Screening O=[N+]([O-])c1ccccc1/C=C/C=N/n1c(-c2cc(-c3ccccc3)n[nH]2)n[nH]c1=S returned TLR9-MyD88 block -10, NOD2 RIPK2 PPI -11, TMEM16A inh inactive, TMEM16A act inactive, GRK2 inh 69*, GRK2 CP1 11 and FAM quench CP1 99.
For O=C(NC1CC1)c1cccc(Nc2ccc(-c3ccc4c(c3)OCCO4)nn2)c1 the results were TLR9-MyD88 block 5, NOD2 RIPK2 PPI -16, TMEM16A inh inactive, TMEM16A act inactive, GRK2 inh 3, TLR4 MyD88 comp -3, GRK2 CP1 11 and FAM quench CP1 103.
For CCc1nc2ccc(C(=O)NCc3ccccc3OC)cn2c1N(CC)CCOC the results were NOD2 RIPK2 PPI 4.
`C#CCOCCOCCOCCNc1nc(N2CCN(C(=O)[C@H](Cc3cc4ccccc4[nH]3)n3cc([C@@H](N)CC(C)C)nn3)CC2)nc(N2CCN(C(=O)[C@H](Cc3cc4ccccc4[nH]3)n3cc([C@@H](N)CC(C)C)nn3)CC2)n1` gave TLR9-MyD88 block 3, NOD2 RIPK2 PPI -8, TMEM16A inh inactive, TMEM16A act inactive, GRK2 inh 70*, TLR4 MyD88 comp 3, GRK2 CP1 -49 and FAM quench CP1 96.
For Cc1ccc(-c2nc(CS(=O)(=O)CC(=O)N3CCCCCC3)c(C)o2)cc1 the results were TLR9-MyD88 block 7, NOD2 RIPK2 PPI -10, TMEM16A inh inactive, TMEM16A act inactive, GRK2 inh 73*, TLR4 MyD88 comp 5, GRK2 CP1 -4 and FAM quench CP1 103.

Screening results (PubChem)
